An excerpt weighted towards active compounds, which were near 0.69% of everything screened.
E coli growth-1 – E. coli V3065 growth inhibition, primary screen, counter-screen for AddAB inhibitor project, absorbance, OD600; 18 h; inhibition, % at 11.9 µM; 330,000 compounds, 0.27% hits; AID 449728, 2010;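 active = inhibition above the campaign's mean inhibition across all tested compounds plus 3 SD, cut at about 9.9% in these data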;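 note: uninfected addAB+ strain grown without phage in ampicillin broth; 0% = DMSO wells and 100% = ciprofloxacin 0.95 µg/ml wells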
Tat transport – E. coli Tat export inhibitors, primary screen, MC4100, TorA-mCherry reporter, fluorescence, single point; inhibition, % at 10 µM; 340,000 compounds, 0.036% hits;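 active = mean replicate inhibition at least 50% and at least half of replicates individually reaching 50%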;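 note: exported cargo escapes ClpAP degradation while cytoplasmic cargo is degraded and loses fluorescence; 0% = median of neutral control wells and 100% = median of NaSCN control wells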
E coli growth-2 – E. coli growth inhibition, primary screen, OD600 | Escherichia coli growth, 23 h; active compounds read low | OD600 absorbance (test concentration not listed) | 330,000 compounds, 0.21% hits | AID 1053175, 2014;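 active = OD600 absorbance below the run mean of sample wells minus 3.6 SD, in any replicate, cut at about 0.56 in these data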
phage Ecoli inh – growth loss of phage-infected E. coli, primary screen, RecBCD inhibitor project, absorbance, with phage, HTS; 360,000 compounds, 0.26% hits; inhibition, % at 11.9 µM; in the data active = inhibition above about 11%
AddAB inh – growth inhibition of E. coli expressing H. pylori AddAB, primary screen, AddAB inhibitor project, absorbance. 330,000 compounds, 0.29% hits. AID 435030, 2010. inhibition, % at 11.9 µM; in the data active = inhibition above about 12%;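 note: 0% = vehicle wells of infected cells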
PfHsp90 set2 – growth inhibition of PfHsp90-expressing yeast, primary screen, antimalarial PfHsp90 inhibitor project, S. cerevisiae, BacTiter-Glo luminescence, single point, set 2 | BacTiter-Glo ATP, 48 h; yeast lacking PDR1 and PDR3 efflux regulators | inhibition, % at 9.4 µM | 310,000 compounds, 0.32% hits | AID 504621, 2011;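 active = every replicate shows inhibition above about 80%, whatever the replicate mean, limit read from the data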;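 note: 0% = DMSO neutral controls and 100% = 20 µM radicicol positive controls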
AddAB conf – growth loss of phage-infected E. coli expressing H. pylori AddAB, confirmation, AddAB inhibitor project, absorbance, E. coli V3065, T4 phage, triplicate. AID 488942, 2010. OD; T4 phage with gene 2 nonsense mutations. 880 compounds, 64% hits. inhibition, % at 11.9 µM. shares compounds with AddAB inh;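 active = mean inhibition above a set limit taken from the earlier primary screen, cut at about 13% in these data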;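 note: higher means less bacterial growth since AddAB block lets phage replicate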
RecBCD counter – growth loss of RecBCD+ E. coli with mutant T4 phage, counter-screen for AddAB inhibitor project, absorbance, V66 E. coli | shares compounds with AddAB inh | OD growth | inhibition, % at 11.9 µM | 880 compounds, 73% hits;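 active = mean inhibition above the mean of solvent-only control wells plus 3 SD, cut at about 4% in these data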;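 note: optical density read after an 18 h incubation at 37 °C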
Bact viability – bacterial viability inhibition counter-screen, confirmation, counter-screen for AddAB inhibitor project, absorbance | shares compounds with AddAB inh | absorbance (AddAB counterscreen) | inhibition, % at 11.9 µM | 880 compounds, 35% hits | AID 488956, 2010; in the data active = inhibition above about 25%
RecBCD conf – growth loss of phage-infected RecBCD+ E. coli, confirmation, RecBCD inhibitor project, absorbance, E. coli V66, T4 gene 2 phage | shares compounds with phage Ecoli inh | E. coli V66 + T4 2- phage, growth OD | inhibition, % at 11.9 µM | 890 compounds, 45% hits | AID 651982, 2013;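 active = mean inhibition over triplicates exceeding the hit threshold derived in the original primary screen, cut at about 11% in these data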
Ecoli viability – E. coli viability inhibition, counter-screen for RecBCD inhibitor project, absorbance, high throughput; shares compounds with phage Ecoli inh; absorbance (OD) growth; inhibition, % at 11.9 µM; 890 compounds, 29% hits; in the data active = inhibition above about 20%;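 note: E. coli strain V66 grown with compound alone and no phage infection; 0% = bacteria with DMSO vehicle only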
AddAB phage OD – growth loss of phage-infected AddAB-carrying E. coli, confirmation, counter-screen for RecBCD inhibitor project, absorbance, E. coli V3065, T4 phage; shares compounds with phage Ecoli inh; E. coli expressing H. pylori AddAB + T4 phage, OD growth; gene 2 mutant T4, recBCD-deleted host; inhibition, % at 11.9 µM; 890 compounds, 45% hits; AID 651984, 2013;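 active = mean inhibition above the solvent-only control wells' mean plus 3 SD, cut at about 22% in these data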;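 note: higher means less bacterial growth from phage killing when AddAB is blocked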
* hit, by the source's call; / = no result shown.

SMILES | E coli growth-1 | Tat transport | E coli growth-2 | phage Ecoli inh | AddAB inh | PfHsp90 set2 | AddAB conf | RecBCD counter | Bact viability | RecBCD conf | Ecoli viability | AddAB phage OD
O=c1[nH]cc(O)c(=O)[nH]1 | -1 | 9 | 0.75 | 3 | 4 | -12 | / | / | / | / | / | /
CN1CCN(C(c2ccc(C(F)(F)F)cc2)c2cc(Cl)c3cccnc3c2O)CC1 (configuration not stated) | 23* | / | / | 24* | 18* | / | 14* | 14* | 10 | 6 | 6 | 9
Cc1nc2ccccc2c(=O)n1N=Cc1ccc(F)cc1 | / | / | 0.66 | / | / | / | / | / | / | / | / | /
Nc1nc(=S)c2ncn(C3OC(CO)C(O)C3O)c2[nH]1 (configuration not stated) | 30* | -12 | 0.52 | 17* | 25* | 3 | 74* | 27* | 54* | 32* | 38* | 55*
CCOC(=O)c1c(NC(N)=O)sc(C)c1C | 2 | 4 | 0.72 | 2 | 4 | -4 | / | / | / | / | / | /
O=C(O)Cn1cc(/C=C/[N+](=O)[O-])c2ccccc21 | 4 | 1 | 0.65 | 3 | 4 | -10 | / | / | / | / | / | /
O=C(O)c1cn(-c2ccc(F)cc2)c2cc(Cl)c(F)cc2c1=O | 55* | -5 | 0.066* | 14* | 53* | 0 | 102* | 99* | 101* | 98* | 100* | 99*
Cc1ccc(S(=O)(=O)NN=Cc2ccc(OCC(=O)NC(C)C)cc2)cc1 | / | / | 0.73 | / | / | / | / | / | / | / | / | /
CNC(=C[N+](=O)[O-])NCCSCc1ccc(CN(C)C)o1 | / | / | 0.69 | / | / | / | / | / | / | / | / | /
CCN1CCN(C(c2ccc(C(F)(F)F)cc2)c2ccc3cccnc3c2O)CC1 (configuration not stated) | 38* | -5 | 0.62 | 21* | 26* | 121* | 10 | 12* | 5 | 5 | 7 | 10
CC(C)(C)n1nnnc1C(c1cccnc1)N1CCN(c2cccc(C(F)(F)F)c2)CC1 (configuration not stated) | -2 | 1 | 0.71 | 3 | 2 | 18 | / | / | / | / | / | /
CC(=O)NC(c1ccccc1)c1cc(Cl)c2cccnc2c1O (configuration not stated) | 18* | 23 | 0.63 | 13* | 17* | 107* | 11 | 15* | 4 | 5 | 9 | 10
CCn1cc(C(=O)O)c(=O)c2cc(F)c(N3CCN(C(=S)NC(=O)c4ccc(OC)cc4)CC3)cc21 | 99* | 81* | 0.076* | 101* | 99* | -13 | 100* | 100* | 102* | 104* | 105* | 105*
Cc1cc(=O)[nH]c(N/N=C/c2ccccn2)n1 | 13* | -10 | / | 19* | 18* | 25 | 10 | 20* | 9 | 7 | 16 | 13
CCn1cc(C(=O)O)c(=O)c2cc(F)c(N3CCN(C(=S)NC(=O)c4ccc(Br)cc4)CC3)cc21 | 98* | 44 | / | 99* | 99* | -8 | 99* | 99* | 100* | 102* | 102* | 103*
CCC(=O)NC(c1ccc(Cl)cc1Cl)c1ccc2cccnc2c1O (configuration not stated) | 22* | 1 | / | 22* | 20* | 111* | 20* | 19* | 19 | 15* | 17 | 27*
Cc1nc(SCC(=O)Nc2ccc(N3CCOCC3)cc2)nc(C)c1C | 13* | -10 | 0.67 | 13* | 14* | 6 | 9 | 9.1* | 5 | 6 | 10 | 0
COc1ccc2c(c1)OCC1C2N2C(=O)CN(CC3CCCO3)C(=O)[C@@]2(C)C1c1ccccc1 (some centres not stated) | / | / | 0.7 | / | / | / | / | / | / | / | / | /
O=C(N/N=C/c1ccc([N+](=O)[O-])o1)c1ccc(O)cc1 | 97* | -29 | / | 23* | 98* | 1 | 96* | 24* | 78* | 17* | 21* | 98*
CC(=O)c1cccc(NC(=O)c2ccc([N+](=O)[O-])o2)c1 | 83* | 0 | 0.44* | 16* | 89* | -20 | 101* | 19* | 71* | 10 | 13 | 84*
CC(=NNC(=O)c1cccnc1)c1ccc(-c2ccccc2)cc1 | / | / | 0.65 | / | / | / | / | / | / | / | / | /
O=C(c1ccc([N+](=O)[O-])o1)N1CCc2ccccc21 | 94* | 6 | 0.46* | 21* | 97* | -13 | 102* | 20* | 84* | 10 | 13 | 98*
O=C(CCO)c1ccc(O)cc1 | 1 | 6 | 0.72 | 3 | 3 | 18 | / | / | / | / | / | /
Oc1ccc(N=Cc2ccc(O)c(O)c2)cc1 | 0 | -6 | 0.68 | / | 1 | -21 | / | / | / | / | / | /
O=c1nc(N/N=C/c2ccccn2)cn[nH]1 | 29* | -26 | / | 31* | 29* | 13 | 30* | 31* | 24 | 24* | 32* | 31*
CCn1cc(C(=O)O)c(=O)c2cc(F)c(N3CCN(C(=S)NC(=O)c4ccccc4F)CC3)cc21 | 99* | 1 | 0.073* | 16* | 98* | 11 | 101* | 99* | 103* | 101* | 101* | 101*
